The target of test [1] is T1, Inhibitor of nuclear factor kappa-B kinase subunit epsilon (Homo sapiens) (UniProt Q14164).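 Note: reported values are averaged percent inhibition figures against human IKKε.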
T1 sequence (whole entry): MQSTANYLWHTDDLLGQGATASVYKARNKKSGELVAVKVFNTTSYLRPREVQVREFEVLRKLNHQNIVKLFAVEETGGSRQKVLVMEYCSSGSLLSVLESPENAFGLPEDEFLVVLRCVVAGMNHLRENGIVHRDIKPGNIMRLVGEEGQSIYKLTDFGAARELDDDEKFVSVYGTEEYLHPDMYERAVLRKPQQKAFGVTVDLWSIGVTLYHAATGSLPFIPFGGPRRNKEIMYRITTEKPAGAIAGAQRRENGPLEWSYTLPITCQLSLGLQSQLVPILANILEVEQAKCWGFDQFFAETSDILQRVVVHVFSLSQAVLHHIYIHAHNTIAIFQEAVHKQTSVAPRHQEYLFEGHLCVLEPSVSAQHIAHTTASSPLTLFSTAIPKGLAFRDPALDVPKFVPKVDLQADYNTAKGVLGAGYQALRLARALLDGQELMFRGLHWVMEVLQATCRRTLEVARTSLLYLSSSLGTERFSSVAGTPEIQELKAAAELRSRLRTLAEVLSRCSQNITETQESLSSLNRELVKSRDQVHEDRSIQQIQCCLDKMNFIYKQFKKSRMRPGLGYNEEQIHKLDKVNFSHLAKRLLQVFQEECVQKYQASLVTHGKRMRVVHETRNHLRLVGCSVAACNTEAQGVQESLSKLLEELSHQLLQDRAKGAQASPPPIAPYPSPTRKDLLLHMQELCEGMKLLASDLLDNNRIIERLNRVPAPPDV
As to conditions: at 1 µM.

Test [2] addresses T2, Serine/threonine-protein kinase Nek1 (Homo sapiens) (UniProt Q96PY6).
T2 sequence (whole entry): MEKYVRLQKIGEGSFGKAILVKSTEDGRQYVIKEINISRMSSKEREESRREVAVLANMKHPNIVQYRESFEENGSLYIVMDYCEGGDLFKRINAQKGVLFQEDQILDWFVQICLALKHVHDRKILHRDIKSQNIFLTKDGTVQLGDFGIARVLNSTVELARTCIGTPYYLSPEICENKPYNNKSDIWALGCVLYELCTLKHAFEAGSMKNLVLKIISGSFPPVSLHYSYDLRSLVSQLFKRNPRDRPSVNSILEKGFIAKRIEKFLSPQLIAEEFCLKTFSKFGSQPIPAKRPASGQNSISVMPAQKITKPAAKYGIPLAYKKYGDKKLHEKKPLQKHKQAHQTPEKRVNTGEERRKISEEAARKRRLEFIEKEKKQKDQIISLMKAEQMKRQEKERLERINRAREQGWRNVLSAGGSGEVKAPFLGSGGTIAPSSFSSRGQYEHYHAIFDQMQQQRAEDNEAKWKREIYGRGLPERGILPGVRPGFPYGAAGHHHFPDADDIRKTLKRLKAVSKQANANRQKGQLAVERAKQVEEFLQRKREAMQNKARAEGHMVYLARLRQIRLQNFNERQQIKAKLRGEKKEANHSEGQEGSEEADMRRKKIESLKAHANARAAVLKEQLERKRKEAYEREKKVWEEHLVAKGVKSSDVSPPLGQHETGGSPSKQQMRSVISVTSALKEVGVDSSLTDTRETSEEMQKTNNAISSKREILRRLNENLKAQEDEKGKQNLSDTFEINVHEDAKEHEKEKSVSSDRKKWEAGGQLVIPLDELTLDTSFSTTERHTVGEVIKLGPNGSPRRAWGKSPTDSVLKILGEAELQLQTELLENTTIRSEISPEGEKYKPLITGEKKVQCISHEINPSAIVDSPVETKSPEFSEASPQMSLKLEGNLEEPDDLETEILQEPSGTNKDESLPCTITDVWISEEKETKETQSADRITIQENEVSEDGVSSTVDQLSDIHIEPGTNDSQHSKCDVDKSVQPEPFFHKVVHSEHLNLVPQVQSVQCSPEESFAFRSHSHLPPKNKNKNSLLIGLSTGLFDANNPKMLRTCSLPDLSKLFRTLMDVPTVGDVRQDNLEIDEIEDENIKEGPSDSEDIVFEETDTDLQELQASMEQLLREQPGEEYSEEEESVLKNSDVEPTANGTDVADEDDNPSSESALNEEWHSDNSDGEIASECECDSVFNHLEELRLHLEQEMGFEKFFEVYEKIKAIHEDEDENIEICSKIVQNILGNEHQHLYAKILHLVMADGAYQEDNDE
Conditions: at 0.1 µM.

Test [3] addresses T2, Serine/threonine-protein kinase Nek1 (Homo sapiens). Conditions: at 1 µM.
The target of test [4] is T3, Serine/threonine-protein kinase Nek2 (Homo sapiens) (UniProt P51955).
T3 sequence (whole entry): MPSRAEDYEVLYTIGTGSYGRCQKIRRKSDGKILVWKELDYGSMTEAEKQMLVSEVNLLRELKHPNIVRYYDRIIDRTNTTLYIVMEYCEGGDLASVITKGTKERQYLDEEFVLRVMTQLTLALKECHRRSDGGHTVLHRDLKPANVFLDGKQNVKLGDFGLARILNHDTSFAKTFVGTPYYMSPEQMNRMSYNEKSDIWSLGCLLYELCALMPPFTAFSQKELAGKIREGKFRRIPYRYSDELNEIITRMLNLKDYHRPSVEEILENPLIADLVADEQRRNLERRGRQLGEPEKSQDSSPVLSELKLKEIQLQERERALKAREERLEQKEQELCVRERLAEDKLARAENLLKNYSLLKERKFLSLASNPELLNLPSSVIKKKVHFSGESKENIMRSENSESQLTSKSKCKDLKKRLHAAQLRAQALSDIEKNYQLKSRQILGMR
As to conditions: at 0.1 µM.

Test [5] concerns the target T3, Serine/threonine-protein kinase Nek2 (Homo sapiens). Conditions: at 1 µM.
Test [6] deals with Serine/threonine-protein kinase Nek6 (Homo sapiens) (UniProt Q9HC98). Conditions: at 0.1 µM.
Test [7] shares this target. Conditions: at 1 µM.
Test [8] addresses Serine/threonine-protein kinase Nek7 (Homo sapiens) (UniProt Q8TDX7). Conditions: at 0.1 µM.
For test [9] the target is unchanged. Conditions: at 1 µM.
Test [10] has as its target T4, Serine/threonine-protein kinase Nek9 (Homo sapiens) (UniProt Q8TD19).
T4 sequence (whole entry): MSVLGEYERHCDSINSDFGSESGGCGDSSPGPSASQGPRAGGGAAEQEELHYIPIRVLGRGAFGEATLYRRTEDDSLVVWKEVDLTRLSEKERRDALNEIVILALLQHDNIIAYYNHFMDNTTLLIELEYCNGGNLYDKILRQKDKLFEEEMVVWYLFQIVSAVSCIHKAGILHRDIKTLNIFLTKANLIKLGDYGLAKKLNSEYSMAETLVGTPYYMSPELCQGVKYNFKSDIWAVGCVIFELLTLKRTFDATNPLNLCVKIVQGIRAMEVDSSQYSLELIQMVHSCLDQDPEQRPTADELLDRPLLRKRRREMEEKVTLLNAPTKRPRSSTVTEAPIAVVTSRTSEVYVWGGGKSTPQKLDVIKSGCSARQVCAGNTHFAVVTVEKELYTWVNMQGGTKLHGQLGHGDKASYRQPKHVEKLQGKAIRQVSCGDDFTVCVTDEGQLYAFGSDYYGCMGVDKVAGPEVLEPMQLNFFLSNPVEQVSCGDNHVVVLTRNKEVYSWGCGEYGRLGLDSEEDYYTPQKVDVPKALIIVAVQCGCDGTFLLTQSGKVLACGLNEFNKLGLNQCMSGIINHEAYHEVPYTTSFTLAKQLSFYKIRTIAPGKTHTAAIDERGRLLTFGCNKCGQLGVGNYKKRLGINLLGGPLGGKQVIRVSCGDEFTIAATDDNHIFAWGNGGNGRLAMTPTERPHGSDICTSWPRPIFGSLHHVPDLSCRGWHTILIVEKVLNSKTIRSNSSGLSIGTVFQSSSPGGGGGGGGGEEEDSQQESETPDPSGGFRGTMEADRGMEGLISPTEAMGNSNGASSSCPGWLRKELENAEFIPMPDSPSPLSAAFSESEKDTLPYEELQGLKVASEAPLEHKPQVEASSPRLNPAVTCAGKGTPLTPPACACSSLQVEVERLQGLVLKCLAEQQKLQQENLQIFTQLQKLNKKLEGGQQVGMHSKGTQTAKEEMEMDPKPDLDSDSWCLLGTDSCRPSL
Conditions: at 0.1 µM.

The target of test [11] is T4, Serine/threonine-protein kinase Nek9 (Homo sapiens). Conditions: at 1 µM.
Test [12] has as its target Serine/threonine-protein kinase PLK1 (Homo sapiens) (UniProt P53350). As to conditions: at 0.1 µM.
Test [13] shares this target. As to conditions: at 1 µM.
Test [14] concerns the target T5, Dual specificity protein kinase TTK (Homo sapiens) (UniProt P33981).
T5 sequence (whole entry): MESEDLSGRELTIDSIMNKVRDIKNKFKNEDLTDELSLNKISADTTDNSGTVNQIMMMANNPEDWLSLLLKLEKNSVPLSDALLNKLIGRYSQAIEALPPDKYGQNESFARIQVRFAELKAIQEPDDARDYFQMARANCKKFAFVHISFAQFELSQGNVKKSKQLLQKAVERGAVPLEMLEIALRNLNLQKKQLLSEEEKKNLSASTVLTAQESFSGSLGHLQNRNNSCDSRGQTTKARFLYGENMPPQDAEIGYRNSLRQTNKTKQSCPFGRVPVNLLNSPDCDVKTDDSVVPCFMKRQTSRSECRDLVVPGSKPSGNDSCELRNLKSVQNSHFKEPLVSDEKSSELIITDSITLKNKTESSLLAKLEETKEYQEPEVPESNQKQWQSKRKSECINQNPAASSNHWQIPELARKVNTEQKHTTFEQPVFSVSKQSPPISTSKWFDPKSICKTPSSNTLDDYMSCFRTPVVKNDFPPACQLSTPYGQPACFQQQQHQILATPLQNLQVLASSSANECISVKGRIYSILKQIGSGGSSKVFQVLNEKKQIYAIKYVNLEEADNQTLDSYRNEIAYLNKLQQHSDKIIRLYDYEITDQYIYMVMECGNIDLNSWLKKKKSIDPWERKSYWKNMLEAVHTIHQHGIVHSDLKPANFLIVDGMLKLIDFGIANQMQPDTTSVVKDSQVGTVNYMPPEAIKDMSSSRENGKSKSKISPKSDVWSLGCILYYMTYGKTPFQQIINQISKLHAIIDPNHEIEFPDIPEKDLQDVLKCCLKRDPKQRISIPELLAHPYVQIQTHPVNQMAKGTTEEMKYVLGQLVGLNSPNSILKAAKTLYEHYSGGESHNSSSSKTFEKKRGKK
Conditions: at 0.1 µM.

Test [15] deals with T6, Receptor-type tyrosine-protein kinase FLT3 (Homo sapiens), P36888 [D835Y].
T6 sequence (whole entry): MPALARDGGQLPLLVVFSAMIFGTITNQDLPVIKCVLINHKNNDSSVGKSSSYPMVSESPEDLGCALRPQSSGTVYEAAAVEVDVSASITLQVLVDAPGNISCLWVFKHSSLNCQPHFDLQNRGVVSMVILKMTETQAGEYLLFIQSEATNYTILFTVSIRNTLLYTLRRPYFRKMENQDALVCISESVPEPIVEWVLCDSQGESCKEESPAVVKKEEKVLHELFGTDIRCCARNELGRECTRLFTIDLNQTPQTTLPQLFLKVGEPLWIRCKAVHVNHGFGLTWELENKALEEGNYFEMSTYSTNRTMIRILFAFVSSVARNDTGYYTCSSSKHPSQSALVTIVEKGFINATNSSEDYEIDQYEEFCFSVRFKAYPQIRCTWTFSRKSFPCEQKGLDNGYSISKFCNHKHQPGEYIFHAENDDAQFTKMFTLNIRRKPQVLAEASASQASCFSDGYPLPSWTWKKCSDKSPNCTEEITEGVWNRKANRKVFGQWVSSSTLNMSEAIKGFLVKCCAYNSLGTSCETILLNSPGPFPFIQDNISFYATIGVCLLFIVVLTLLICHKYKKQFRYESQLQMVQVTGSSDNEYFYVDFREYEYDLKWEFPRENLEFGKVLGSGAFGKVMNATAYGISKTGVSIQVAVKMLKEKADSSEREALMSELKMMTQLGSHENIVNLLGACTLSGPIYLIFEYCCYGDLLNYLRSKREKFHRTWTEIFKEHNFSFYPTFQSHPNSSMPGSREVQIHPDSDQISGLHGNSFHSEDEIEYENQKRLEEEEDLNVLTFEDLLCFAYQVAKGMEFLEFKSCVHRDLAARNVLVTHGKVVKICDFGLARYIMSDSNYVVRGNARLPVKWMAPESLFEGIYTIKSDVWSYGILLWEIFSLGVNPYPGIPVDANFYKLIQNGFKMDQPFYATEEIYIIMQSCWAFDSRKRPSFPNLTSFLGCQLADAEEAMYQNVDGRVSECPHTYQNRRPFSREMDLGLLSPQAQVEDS
Conditions: at 1 µM.

The target of test [16] is Vascular endothelial growth factor receptor 3 (Homo sapiens) (UniProt P35916). As to conditions: at 0.1 µM.
For test [17] the target is unchanged. Conditions: at 1 µM.
For test [18], the target named is Macrophage colony-stimulating factor 1 receptor (Homo sapiens) (UniProt P07333). Conditions: at 0.1 µM.
Test [19] shares this target. Conditions: at 1 µM.
Test [20] concerns the target Tyrosine-protein kinase Fyn (Homo sapiens) (UniProt P06241). Conditions: at 0.1 µM.

Sequence of Macrophage colony-stimulating factor 1 receptor (Homo sapiens) (P07333 whole entry): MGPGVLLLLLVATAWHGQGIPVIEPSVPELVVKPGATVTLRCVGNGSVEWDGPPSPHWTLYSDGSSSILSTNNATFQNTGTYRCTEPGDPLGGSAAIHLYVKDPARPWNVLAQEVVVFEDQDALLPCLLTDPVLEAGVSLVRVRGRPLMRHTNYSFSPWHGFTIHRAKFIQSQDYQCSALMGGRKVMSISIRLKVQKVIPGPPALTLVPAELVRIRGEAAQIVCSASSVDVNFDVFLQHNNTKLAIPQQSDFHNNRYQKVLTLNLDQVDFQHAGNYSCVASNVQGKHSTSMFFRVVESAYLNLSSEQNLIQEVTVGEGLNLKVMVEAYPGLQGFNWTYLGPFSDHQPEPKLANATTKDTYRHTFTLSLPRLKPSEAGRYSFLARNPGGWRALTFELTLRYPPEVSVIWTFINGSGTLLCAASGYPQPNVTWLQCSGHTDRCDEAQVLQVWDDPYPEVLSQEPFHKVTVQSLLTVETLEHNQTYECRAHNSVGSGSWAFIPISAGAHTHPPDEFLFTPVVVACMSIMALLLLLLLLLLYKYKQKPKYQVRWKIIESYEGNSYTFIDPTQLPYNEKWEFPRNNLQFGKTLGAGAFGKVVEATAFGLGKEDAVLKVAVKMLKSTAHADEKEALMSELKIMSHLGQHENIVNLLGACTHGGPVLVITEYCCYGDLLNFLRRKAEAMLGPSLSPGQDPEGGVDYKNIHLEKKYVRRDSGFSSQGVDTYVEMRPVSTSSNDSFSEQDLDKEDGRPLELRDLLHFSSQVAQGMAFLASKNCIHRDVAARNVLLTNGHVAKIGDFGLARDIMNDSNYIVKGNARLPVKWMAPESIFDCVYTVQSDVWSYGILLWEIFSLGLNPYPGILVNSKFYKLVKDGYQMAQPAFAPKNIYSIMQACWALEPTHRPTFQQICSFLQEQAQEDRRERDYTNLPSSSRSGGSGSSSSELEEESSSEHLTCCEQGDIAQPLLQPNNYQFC
Sequence of Serine/threonine-protein kinase Nek7 (Homo sapiens) (Q8TDX7 whole entry, looked up): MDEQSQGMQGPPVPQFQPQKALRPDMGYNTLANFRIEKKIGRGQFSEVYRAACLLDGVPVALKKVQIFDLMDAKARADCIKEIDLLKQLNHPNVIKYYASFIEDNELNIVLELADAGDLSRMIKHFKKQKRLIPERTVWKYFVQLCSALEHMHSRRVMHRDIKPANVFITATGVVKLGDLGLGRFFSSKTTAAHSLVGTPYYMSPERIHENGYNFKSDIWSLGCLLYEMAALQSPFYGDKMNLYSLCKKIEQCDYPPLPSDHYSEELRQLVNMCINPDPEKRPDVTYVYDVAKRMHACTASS
Sequence of Serine/threonine-protein kinase Nek6 (Homo sapiens) (Q9HC98 whole entry): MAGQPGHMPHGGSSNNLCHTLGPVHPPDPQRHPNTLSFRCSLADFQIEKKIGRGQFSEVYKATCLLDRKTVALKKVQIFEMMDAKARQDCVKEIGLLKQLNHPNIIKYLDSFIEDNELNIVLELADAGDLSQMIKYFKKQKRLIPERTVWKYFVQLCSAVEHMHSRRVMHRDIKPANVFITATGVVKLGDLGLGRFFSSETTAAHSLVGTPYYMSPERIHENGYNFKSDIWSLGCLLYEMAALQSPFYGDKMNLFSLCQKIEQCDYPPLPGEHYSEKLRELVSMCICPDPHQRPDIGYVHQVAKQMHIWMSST
Sequence of Serine/threonine-protein kinase PLK1 (Homo sapiens) (P53350 whole entry): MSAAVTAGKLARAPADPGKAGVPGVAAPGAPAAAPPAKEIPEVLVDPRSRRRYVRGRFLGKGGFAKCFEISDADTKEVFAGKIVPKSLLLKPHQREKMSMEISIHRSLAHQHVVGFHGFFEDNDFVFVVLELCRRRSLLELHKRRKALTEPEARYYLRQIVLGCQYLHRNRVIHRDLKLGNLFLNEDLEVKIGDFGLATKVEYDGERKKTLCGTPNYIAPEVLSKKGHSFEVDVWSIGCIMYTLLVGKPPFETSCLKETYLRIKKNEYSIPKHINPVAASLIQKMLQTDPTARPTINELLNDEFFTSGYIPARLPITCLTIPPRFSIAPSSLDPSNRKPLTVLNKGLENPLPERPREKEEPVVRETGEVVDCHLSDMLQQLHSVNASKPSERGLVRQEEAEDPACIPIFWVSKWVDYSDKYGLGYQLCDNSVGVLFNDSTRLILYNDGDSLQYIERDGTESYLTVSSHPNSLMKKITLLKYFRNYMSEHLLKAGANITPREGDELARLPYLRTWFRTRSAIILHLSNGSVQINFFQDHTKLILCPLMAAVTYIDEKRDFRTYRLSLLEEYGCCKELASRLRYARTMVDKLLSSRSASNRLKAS
Sequence of Vascular endothelial growth factor receptor 3 (Homo sapiens) (P35916 whole entry): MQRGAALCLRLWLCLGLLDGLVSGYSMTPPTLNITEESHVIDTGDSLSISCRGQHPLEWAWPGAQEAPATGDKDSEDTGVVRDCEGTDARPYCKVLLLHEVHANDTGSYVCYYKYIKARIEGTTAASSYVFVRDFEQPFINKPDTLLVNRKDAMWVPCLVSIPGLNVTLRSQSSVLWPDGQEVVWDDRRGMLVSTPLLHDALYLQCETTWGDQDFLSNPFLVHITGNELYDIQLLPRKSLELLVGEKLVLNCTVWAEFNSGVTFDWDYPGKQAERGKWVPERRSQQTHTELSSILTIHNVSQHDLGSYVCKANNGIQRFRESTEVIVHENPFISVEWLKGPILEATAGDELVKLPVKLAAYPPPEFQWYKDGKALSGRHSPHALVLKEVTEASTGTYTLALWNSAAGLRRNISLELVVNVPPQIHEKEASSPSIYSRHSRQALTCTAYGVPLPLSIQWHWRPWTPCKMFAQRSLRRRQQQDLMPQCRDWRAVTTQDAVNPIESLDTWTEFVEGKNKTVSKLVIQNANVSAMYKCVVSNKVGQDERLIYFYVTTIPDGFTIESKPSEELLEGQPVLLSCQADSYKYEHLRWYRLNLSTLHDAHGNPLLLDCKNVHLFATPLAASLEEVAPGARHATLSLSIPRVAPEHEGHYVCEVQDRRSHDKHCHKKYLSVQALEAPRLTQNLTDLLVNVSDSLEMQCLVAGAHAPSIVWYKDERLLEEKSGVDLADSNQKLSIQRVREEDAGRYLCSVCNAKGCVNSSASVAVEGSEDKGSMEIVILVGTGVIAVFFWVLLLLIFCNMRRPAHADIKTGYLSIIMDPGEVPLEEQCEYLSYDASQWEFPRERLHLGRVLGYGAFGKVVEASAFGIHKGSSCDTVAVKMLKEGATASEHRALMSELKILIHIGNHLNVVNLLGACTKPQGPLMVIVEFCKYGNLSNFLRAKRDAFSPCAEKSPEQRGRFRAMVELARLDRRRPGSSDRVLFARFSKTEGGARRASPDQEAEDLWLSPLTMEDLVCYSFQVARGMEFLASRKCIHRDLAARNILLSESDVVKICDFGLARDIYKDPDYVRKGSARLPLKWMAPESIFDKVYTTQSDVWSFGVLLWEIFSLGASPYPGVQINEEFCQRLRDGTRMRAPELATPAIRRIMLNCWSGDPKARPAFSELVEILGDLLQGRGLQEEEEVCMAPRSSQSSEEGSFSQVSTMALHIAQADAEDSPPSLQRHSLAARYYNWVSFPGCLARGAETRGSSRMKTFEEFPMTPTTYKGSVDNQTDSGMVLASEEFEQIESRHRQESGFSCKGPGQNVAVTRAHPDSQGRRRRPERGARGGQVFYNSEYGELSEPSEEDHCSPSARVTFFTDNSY
Sequence of Tyrosine-protein kinase Fyn (Homo sapiens) (P06241 2-537 limits assumed): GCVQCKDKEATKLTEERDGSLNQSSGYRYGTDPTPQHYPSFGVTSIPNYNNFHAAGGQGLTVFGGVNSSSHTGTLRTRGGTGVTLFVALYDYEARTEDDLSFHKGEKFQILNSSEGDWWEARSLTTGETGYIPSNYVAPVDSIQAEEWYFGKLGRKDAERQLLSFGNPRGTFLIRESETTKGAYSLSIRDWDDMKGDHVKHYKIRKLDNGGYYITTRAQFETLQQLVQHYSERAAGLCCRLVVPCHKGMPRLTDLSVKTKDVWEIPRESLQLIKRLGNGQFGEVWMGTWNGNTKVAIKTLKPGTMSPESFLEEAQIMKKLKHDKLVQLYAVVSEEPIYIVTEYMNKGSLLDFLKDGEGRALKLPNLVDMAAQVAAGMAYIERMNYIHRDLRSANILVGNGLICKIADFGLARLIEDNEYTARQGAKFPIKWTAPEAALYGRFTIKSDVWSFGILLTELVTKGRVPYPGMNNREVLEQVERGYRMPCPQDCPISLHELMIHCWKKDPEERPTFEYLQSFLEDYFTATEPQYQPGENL

In the case of `CN(c1ccc(NC(=O)NCCN2CCOCC2)cc1)c1ccnc(Nc2ccc(CS(C)(=O)=O)cc2)n1`, the inhibition (commonly how much of the control response was suppressed) in test [1] came out at 95.2%; in test [2], 2.09%; in test [3], 4.64%; in test [4] it was 2.52%; in test [5], 1.94%; in test [6], 3.82%. In addition, the inhibition in test [7] is 3.91%; in [8], 3.06%; in [9] it was 3.17%; in test [10], 5.2%; in test [11], 4.91%; in [12], 0.46%. Besides, the inhibition in test [13] was found to be 1.42%; in [14], 6.2%; in [15], 19.9%; in test [16], 4.1%; in test [17], 20.6%; in test [18] it was 79.7%. Moreover, the inhibition in test [19] is 97%; in test [20], 0.52%.

With `NS(=O)(=O)c1ccc(N/N=C2\C(=O)Nc3ccc(C(=O)NCc4ccncc4)cc32)cc1`, the inhibition amounted to 49.1% in test [1]; 1.96% in test [2]; 4.03% in test [3]; 4.39% in test [4]; 3.78% in test [5]; 3.86% in [6]. The inhibition was found to be 5.08% in test [7]; 3.8% in test [8]; 4.4% in [9]; 9.13% in test [10]; 9.05% in test [11]; 3.77% in [12]. Further, the inhibition in [13] amounted to 2.52%; in test [14] it was 37.6%; in test [15], 34.3%; in [16], 16.7%; in [17], 48.7%; in [18] it was 3.12%. The inhibition in test [19] came out at 8.74%; in [20], 9.13%.

The record behind these values is ChEMBL document CHEMBL1961873, “Compounds: GSK PKIS; Assays: Nanosyn kinase panel” (2012).
